Source: the supplement of paper PMC6411743
± gives the standard deviation of the averaged measurements. About 6,200 targets were measured; listed, in parts, are those with the largest changes and a random draw of the rest.

Compound: Nc1ncnc2c1ncn2[C@@H]1O[C@H](COP(=O)(O)OP(=O)(O)NP(=O)(O)O)[C@@H](O)[C@H]1O [adenylyl imidodiphosphate]
Assay: NP40-soluble protein abundance relative to vehicle (solubility fold change) (ratio); higher = more soluble protein in presence of AMP-PNP
In short: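 Across three independent experiments, values are fold changes against the detergent-processed vehicle for each replicate, based on vsn-normalised intensities. The samples were Jurkat crude lysate treated with eight concentrations (0.1 to 10 mM) for 10 min at room temperature and then 3 min at 37 °C. Lysate was solubilised with 0.8% NP40 and benzonase, ultracentrifuged, and the supernatant analysed by TMT-labelled LC-MS/MS.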

UniProt P37268, sequence (P37268 whole entry): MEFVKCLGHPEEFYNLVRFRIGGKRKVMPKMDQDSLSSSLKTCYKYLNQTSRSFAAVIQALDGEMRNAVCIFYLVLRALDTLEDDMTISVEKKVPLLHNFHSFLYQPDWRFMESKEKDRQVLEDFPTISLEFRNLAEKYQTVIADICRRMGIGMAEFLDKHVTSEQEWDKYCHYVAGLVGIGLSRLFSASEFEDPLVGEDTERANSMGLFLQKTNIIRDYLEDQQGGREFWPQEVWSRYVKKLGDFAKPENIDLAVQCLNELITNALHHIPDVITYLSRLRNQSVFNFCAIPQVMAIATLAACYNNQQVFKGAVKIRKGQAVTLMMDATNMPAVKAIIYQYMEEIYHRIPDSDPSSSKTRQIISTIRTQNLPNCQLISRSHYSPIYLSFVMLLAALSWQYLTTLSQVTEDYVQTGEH
UniProt Q12872, sequence (Q12872 whole entry): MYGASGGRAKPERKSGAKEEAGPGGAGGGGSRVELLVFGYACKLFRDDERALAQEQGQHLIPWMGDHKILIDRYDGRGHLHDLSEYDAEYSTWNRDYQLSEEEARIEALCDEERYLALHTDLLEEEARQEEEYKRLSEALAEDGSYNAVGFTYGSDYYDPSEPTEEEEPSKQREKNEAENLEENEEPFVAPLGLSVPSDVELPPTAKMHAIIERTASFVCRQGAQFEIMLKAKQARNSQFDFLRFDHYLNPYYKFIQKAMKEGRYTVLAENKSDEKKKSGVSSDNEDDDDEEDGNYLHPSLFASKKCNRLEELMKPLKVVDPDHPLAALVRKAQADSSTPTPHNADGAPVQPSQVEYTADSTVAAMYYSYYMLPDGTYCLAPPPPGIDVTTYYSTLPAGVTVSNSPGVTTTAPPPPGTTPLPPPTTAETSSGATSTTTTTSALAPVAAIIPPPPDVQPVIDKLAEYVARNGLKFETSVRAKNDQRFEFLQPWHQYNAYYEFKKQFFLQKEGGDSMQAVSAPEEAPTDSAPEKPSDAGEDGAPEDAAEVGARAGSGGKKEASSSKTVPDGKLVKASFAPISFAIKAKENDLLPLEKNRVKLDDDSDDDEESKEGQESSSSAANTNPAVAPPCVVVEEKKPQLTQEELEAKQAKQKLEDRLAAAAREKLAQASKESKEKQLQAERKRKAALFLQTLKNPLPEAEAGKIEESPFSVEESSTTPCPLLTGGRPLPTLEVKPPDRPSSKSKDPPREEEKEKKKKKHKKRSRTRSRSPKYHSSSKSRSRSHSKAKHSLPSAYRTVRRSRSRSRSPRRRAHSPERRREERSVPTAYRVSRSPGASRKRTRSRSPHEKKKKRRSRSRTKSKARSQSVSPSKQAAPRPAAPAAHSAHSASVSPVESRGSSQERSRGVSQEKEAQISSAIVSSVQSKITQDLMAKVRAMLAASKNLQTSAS
UniProt O95782, sequence (O95782 whole entry): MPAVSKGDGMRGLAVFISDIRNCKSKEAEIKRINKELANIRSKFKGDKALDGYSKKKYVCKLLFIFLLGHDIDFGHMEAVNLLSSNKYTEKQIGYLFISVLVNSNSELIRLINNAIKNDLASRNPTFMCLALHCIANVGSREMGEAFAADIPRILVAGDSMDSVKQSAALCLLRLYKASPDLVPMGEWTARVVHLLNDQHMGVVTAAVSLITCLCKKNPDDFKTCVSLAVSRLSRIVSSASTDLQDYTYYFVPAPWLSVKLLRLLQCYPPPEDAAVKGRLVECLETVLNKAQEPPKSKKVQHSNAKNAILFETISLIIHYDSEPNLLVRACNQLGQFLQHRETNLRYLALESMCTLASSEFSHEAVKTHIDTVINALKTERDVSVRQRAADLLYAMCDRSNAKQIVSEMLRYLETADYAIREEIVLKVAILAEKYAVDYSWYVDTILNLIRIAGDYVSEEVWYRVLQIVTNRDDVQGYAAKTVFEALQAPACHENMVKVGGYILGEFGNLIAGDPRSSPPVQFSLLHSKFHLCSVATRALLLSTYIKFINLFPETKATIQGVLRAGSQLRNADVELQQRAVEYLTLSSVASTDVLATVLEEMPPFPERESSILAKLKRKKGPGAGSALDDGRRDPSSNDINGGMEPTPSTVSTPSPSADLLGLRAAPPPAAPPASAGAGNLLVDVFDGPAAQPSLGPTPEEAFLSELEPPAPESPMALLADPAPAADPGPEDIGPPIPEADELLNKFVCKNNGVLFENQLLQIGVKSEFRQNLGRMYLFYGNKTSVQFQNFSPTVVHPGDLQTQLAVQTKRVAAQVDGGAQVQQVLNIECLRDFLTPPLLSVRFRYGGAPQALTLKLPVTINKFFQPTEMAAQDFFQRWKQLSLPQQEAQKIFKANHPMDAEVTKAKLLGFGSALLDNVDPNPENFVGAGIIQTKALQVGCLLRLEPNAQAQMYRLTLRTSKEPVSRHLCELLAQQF
UniProt Q12974, sequence (Q12974 whole entry): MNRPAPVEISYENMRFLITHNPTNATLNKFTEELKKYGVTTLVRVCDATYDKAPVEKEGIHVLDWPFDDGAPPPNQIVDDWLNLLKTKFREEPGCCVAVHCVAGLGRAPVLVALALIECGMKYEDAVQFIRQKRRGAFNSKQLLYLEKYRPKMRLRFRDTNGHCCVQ
UniProt P17812, sequence (P17812 whole entry): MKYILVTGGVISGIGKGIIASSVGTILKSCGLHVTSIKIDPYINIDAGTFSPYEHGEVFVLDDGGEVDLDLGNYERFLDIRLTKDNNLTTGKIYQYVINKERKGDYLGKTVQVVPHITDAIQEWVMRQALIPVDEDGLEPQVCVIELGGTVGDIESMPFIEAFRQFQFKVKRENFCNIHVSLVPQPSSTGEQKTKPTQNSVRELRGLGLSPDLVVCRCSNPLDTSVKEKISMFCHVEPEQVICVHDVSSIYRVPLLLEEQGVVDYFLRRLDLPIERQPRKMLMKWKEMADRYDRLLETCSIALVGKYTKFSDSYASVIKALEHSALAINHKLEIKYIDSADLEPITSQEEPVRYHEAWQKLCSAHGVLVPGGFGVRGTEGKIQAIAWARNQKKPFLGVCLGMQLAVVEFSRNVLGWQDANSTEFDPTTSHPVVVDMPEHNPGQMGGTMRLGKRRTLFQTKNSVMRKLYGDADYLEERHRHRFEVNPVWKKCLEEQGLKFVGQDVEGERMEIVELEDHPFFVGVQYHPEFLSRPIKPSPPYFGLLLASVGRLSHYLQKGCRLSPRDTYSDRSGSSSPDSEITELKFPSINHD
UniProt P23246, sequence (P23246 whole entry): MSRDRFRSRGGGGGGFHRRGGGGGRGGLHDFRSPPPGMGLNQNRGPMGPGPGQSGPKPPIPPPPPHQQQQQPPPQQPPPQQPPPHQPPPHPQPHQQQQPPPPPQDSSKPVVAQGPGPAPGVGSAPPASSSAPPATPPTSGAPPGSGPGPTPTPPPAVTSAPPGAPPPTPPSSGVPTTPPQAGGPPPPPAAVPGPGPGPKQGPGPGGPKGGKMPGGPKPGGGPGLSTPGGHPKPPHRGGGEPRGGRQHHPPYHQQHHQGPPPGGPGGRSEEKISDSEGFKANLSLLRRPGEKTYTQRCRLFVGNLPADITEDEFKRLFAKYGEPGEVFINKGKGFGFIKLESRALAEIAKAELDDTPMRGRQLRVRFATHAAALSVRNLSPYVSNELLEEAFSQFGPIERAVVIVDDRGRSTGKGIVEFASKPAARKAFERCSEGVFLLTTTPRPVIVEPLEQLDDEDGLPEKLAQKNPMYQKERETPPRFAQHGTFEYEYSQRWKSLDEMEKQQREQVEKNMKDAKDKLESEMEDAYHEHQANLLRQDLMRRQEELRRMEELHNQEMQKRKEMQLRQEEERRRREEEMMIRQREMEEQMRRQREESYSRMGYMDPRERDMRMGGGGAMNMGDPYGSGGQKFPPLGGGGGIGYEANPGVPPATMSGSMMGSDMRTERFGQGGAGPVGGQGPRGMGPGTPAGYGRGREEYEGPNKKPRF
UniProt Q13105, sequence (Q13105 whole entry): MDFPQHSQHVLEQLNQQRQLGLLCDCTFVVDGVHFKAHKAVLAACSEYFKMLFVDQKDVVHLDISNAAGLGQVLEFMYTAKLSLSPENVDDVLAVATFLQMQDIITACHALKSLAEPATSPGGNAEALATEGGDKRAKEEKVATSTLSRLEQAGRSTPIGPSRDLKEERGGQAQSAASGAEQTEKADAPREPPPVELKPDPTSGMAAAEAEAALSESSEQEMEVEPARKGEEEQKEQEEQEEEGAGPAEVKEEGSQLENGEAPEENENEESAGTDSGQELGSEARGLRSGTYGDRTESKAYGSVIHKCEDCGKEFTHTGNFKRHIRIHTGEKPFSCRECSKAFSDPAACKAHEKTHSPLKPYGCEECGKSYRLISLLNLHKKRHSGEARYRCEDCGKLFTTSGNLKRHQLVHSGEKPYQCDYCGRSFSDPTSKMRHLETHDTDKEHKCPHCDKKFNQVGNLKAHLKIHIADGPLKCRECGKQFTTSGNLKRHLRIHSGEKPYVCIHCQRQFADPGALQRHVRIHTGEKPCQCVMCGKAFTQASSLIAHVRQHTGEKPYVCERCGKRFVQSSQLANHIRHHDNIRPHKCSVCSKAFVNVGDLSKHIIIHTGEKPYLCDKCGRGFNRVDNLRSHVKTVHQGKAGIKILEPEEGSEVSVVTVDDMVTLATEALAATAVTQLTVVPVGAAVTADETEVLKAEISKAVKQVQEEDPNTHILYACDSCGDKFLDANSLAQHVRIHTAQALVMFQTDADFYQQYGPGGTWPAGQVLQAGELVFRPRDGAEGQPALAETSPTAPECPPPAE
UniProt P16403, sequence (P16403 whole entry): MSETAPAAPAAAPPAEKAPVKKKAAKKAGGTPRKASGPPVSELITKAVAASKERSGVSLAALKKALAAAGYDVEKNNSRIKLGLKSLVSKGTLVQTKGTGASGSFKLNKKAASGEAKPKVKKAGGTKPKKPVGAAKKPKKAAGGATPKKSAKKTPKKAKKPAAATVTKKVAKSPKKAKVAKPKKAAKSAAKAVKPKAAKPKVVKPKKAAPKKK
UniProt P05114, sequence (P05114 whole entry): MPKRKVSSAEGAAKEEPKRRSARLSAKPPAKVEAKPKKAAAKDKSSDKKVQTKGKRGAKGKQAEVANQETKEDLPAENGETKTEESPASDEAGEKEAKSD

Target	NP40-soluble protein abundance (concentration: 1mM)	NP40-soluble protein abundance (concentration: 2mM)	NP40-soluble protein abundance (concentration: 4mM)	NP40-soluble protein abundance (concentration: 6mM)	NP40-soluble protein abundance (concentration: 8mM)	NP40-soluble protein abundance (concentration: 10mM)
UniProt P08559|P08559-3|P08559-4|P08559-2	0.979 ± 0.13	0.94 ± 0.13	0.925 ± 0.13	0.923 ± 0.17	0.95 ± 0.12	0.965 ± 0.15
UniProt P17812	0.932 ± 0.03	0.873 ± 0.06	0.91 ± 0.033	0.96 ± 0.077	0.97 ± 0.04	0.924 ± 0.044
UniProt P26368|P26368-2	0.986 ± 0.075	1 ± 0.025	1.11 ± 0.069	1.24 ± 0.098	1.41 ± 0.09	1.51 ± 0.12
HSPA14 (UniProt Q0VDF9)	1.01 ± 0.046	0.998 ± 0.032	1.01 ± 0.034	1.012 ± 0.0091	1.03 ± 0.059	1.02 ± 0.049
UniProt P52948|P52948-2|P52948-5|P52948-6	1.07 ± 0.047	1.1 ± 0.015	1.13 ± 0.018	1.22 ± 0.056	1.28 ± 0.02	1.417 ± 0.011
ACTR1B (UniProt P42025)	1 ± 0.062	0.927 ± 0.12	0.983 ± 0.071	0.986 ± 0.029	0.965 ± 0.063	0.961 ± 0.091
UniProt P43155|P43155-2|P43155-3	0.974 ± 0.057	0.965 ± 0.011	1 ± 0.032	1.01 ± 0.086	1.01 ± 0.061	1.01 ± 0.077
ECHS1 (UniProt P30084)	0.9976 ± 0.0068	0.9885 ± 0.006	0.955 ± 0.029	0.994 ± 0.02	0.963 ± 0.017	0.961 ± 0.015
UniProt P26038|V9GZ54	0.967 ± 0.13	1.06 ± 0.14	0.988 ± 0.13	0.916 ± 0.088	0.935 ± 0.012	0.936 ± 0.067
RPS3A (UniProt P61247)	0.96 ± 0.052	0.931 ± 0.044	0.918 ± 0.11	0.895 ± 0.081	0.83 ± 0.057	0.947 ± 0.11
HSD17B4 (UniProt P51659)	1.01 ± 0.034	0.967 ± 0.026	1.04 ± 0.041	1.09 ± 0.058	1.12 ± 0.033	1.1 ± 0.034
PARP1 (UniProt P09874)	1.06 ± 0.018	1.09 ± 0.05	1.21 ± 0.016	1.39 ± 0.027	1.51 ± 0.071	1.59 ± 0.11
RBM34 (UniProt P42696)	1.07 ± 0.069	1.12 ± 0.044	1.15 ± 0.082	1.23 ± 0.12	1.23 ± 0.12	1.36 ± 0.16
HIST1H1E (UniProt P10412)	1.04 ± 0.06	1.15 ± 0.09	1.12 ± 0.05	1.25 ± 0.15	1.24 ± 0.23	1.56 ± 0.14
UniProt P62805	0.903 ± 0.073	0.951 ± 0.018	0.964 ± 0.046	1.12 ± 0.18	1.25 ± 0.16	1.52 ± 0.25
UniProt Q13105|Q13105-2|Q13105-3	1.01 ± 0.06	1.011 ± 0.0042	1.03 ± 0.028	1.04 ± 0.057	1.04 ± 0.051	1.07 ± 0.072
HMGN1 (UniProt P05114)	1.23 ± 0.1	1.36 ± 0.18	1.28 ± 0.074	1.57 ± 0.15	1.54 ± 0.16	1.89 ± 0.36
HIST1H1C (UniProt P16403)	1.02 ± 0.05	1.13 ± 0.042	1.07 ± 0.023	1.17 ± 0.06	1.2 ± 0.095	1.54 ± 0.15
UniProt Q12872|Q12872-2	1.04 ± 0.04	1.11 ± 0.061	1.12 ± 0.043	1.17 ± 0.097	1.2 ± 0.1	1.33 ± 0.1
ARL3 (UniProt P36405)	0.9899 ± 0.0033	0.945 ± 0.031	0.995 ± 0.048	0.988 ± 0.052	1.03 ± 0.041	0.99 ± 0.042
SFPQ (UniProt P23246)	1.15 ± 0.054	1.25 ± 0.076	1.41 ± 0.12	1.68 ± 0.26	1.75 ± 0.28	2.02 ± 0.41
UniProt Q05519|Q05519-2	1.12 ± 0.031	1.18 ± 0.11	1.21 ± 0.088	1.26 ± 0.049	1.34 ± 0.16	1.51 ± 0.2
SURF6 (UniProt O75683)	1.05 ± 0.056	1.12 ± 0.092	1.1 ± 0.057	1.17 ± 0.095	1.14 ± 0.12	1.22 ± 0.088
UniProt Q12974|Q12974-4	1.04 ± 0.032	1.022 ± 0.0039	0.956 ± 0.027	0.996 ± 0.025	1.02 ± 0.029	0.988 ± 0.02
UniProt P54136|P54136-2	0.957 ± 0.051	0.888 ± 0.14	0.92 ± 0.1	0.92 ± 0.097	0.945 ± 0.13	0.894 ± 0.16
FDFT1 (UniProt P37268)	0.993 ± 0.038	0.952 ± 0.027	0.991 ± 0.024	1.03 ± 0.1	1.05 ± 0.057	1.01 ± 0.078
PRIM2 (UniProt P49643)	0.996 ± 0.022	0.954 ± 0.018	1 ± 0.013	1.02 ± 0.044	1.02 ± 0.027	1.02 ± 0.029
UniProt P63279	0.993 ± 0.076	1.01 ± 0.076	1.01 ± 0.1	1.04 ± 0.12	1.12 ± 0.07	1.07 ± 0.066
UniProt O95782|O95782-2	0.994 ± 0.03	0.953 ± 0.058	1.07 ± 0.046	1.09 ± 0.044	1.13 ± 0.021	1.13 ± 0.056
UniProt O94763	1.05 ± 0.048	1.13 ± 0.06	1.05 ± 0.05	1.02 ± 0.1	0.962 ± 0.063	1.02 ± 0.059
